Results taken from the supplement of paper PMC10338343.
± gives the standard deviation.

Each sequence was assayed on MILI (PIWIL2) piRISC loaded with piRNA #1 (26 nt) (assay: pre-steady-state target cleavage rate (min^-1); guide: piRNA #1 5'p-UGAGGUAGUAGGUUGUAUAGUAUCCA; MIWI and MILI are mouse PIWI proteins and EfPiwi is from a freshwater sponge; tags in brackets are library labels; higher = faster piRNA-guided slicing of the target). Conditions: auxiliary factor: 500 nM mouse GTSF1.
Method in brief: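 Sequencing of uncleaved targets, normalised to depth and to weakly complementary targets, was the readout of this Cleave-'n-Seq assay. A transcribed, DNA-blocked target RNA library (0.1 nM) was mixed with 1 nM active affinity-purified piRISC carrying one synthetic guide, with or without 500 nM GTSF1 partner protein, in HEPES–potassium acetate buffer at 33 °C for 0–8 or 0–960 min. Three trials were pooled, k3 was capped at 0.0001 min^-1, and a burst-and-steady-state fit gave the pre-steady-state cleavage rate.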

| Sequence | pre-steady-state target cleavage rate |
| --- | --- |
| GGAGACCUAACUAUACAACCUACUACUCA | 0.141 ± 0.033 |
| GGAGACCUAUGAUUACAACCUACUGCCUCA | 0.00572 ± 0.0028 |
| GGAGACCUAUCUAUACUACCUACUACCACA | 0.117 ± 0.015 |
| GGAGACCUAUGAAUACAACCUACUCCCUCA | 0.00391 ± 0.0022 |
| GGAGACCAUACUAUUCAACCAACUACCUCA | 0.00316 ± 0.0029 |
| GGAGACCUAUGUAUACAACAUACUACCUCA | 0.0179 ± 0.0028 |
| GGAGACCUAACUAAACUACCUACUACCUCA | 0.0594 ± 0.017 |
| GGAGACGAUCUAUACAACCUACUACCUCA | 0.174 ± 0.013 |
| GGAGACCUAUGUAUACAAGCUACAACCUCA | 0.0946 ± 0.011 |
| GGAGACCUUACUAUACAACCUACUUGGAGA [g7:g22:cont:t1A] | 0.00375 ± 0.0034 |
| GGAGACCUUACUAUUACAACCUACUACCUCA | 0.117 ± 0.01 |
| GGAGACCUAUGAUAUCAACUUACUACCUCA | 0.00319 ± 0.0027 |
| GGAGAGGAUUCUAUACAACCUACUAGCUCA | 0.0566 ± 0.01 |
| GGAGACCUAUGAUUACAACCUAUUACCUCA | 0.00348 ± 0.0024 |
| GGAGAGGAUUCUAUACAACCUACUACGUCA | 0.0519 ± 0.0081 |
| GGAGUGGAUACUAUAGAACCAACUACCUCA | 0.00293 ± 0.0022 |
| GGAGACCUAACUAAUCAACCUACUACCUCA | 0.0719 ± 0.016 |
| GGAGAGGAUACUAUACAACCAACUACCUGA | 0.00399 ± 0.0021 |
| GGAGACCUAUGAUUACAACCUACUACGCUCA | 0.0104 ± 0.0039 |
| GGAGACCUAUCUAUACAACCUGCUACCUCA | 0.0162 ± 0.0048 |

| Sequence | pre-steady-state target cleavage rate |
| --- | --- |
| GGAGACCUAUGAUAUGUUCGUACUACCUGA | < 0.0001 |
| GGAGACCUAUGAAUAUAACCUACUACCUCA | 0.0081 ± 0.0024 |
| GGAGACGAUACUAUACAACCUACUACGACA | 0.131 ± 0.022 |
| GGAGACCUAUGAUAAACAACCUACUACCUCA | 0.00811 ± 0.0029 |
| GGAGAGGAUUCUAUACAUCCUACUACCUCA | 0.263 ± 0.013 |
| GGAGACCUAACUAUACUAGCUACUACCUCA | 0.12 ± 0.015 |
| GGAGACCUAUCUAAACAACGUACUACCUCA | 0.00647 ± 0.0027 |
| GGAGACCUAUGUAUACAACCUAGAUCCUCA | 0.00265 ± 0.0026 |
| GGAGACCUUACAAUACAAGCUACUACCUCA | 0.191 ± 0.011 |
| GGAGAGGAUAAUAUACAACCUACUACCUCA | 0.135 ± 0.01 |
| GGAGACCUAACUAUUCAACCUAGUACCUCA | 0.0158 ± 0.0076 |
| GGAGACCUAUGAUAUCAACCUAUCUACCUCA | 0.00534 ± 0.002 |
| GGAGACCUUACUAUACAACCAACUACGUCA | 0.00333 ± 0.0023 |
| GGAGACCUAUGAUAUGUACCUACUAGCACA | < 0.0001 |
| GGAGACCAUACUAAACAACCUACUACCACA | 0.233 ± 0.026 |
| GGAGACCAUACUAUACAACCUACUCACCUCA | 0.169 ± 0.015 |
| GGAGACCUUACAUAACAACCUACUACCUCA | 0.013 ± 0.0048 |
| GGAGACCUUACUAUACAACCUACUACUUCA | 0.116 ± 0.016 |
| GGAGACCUAACUAUACAACCUACUAACUCA | 0.1 ± 0.03 |
| GGAGACCUAACUAUACAACCUACAUGCUCA | 0.0479 ± 0.022 |
